In the library only some 3% were active in any assay of this set; here they are far more common.
D3 ag – agonists of human D3 dopamine receptor. P35462. max activation, %. 0.58% of 410,000 active. D3R DiscoveRx beta-arrestin cells, luminescence, 90 min. AID 652048; in the data active = max activation above about 30%
Target sequence (P35462 whole entry, looked up): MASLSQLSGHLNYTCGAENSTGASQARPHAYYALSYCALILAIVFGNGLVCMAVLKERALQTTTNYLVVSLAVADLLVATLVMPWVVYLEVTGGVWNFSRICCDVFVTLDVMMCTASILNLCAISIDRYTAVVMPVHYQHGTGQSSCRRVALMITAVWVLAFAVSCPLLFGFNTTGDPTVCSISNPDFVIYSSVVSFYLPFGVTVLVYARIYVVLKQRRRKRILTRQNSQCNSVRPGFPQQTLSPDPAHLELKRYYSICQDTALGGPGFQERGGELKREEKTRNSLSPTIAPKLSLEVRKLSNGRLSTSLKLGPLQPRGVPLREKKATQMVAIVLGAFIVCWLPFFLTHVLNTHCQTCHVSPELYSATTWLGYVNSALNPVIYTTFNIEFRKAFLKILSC
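Agonist-mode cell screen: cells plated at 1500/well and incubated overnight at 37 °C, then exposed to library compounds for 90 min at 37 °C. Detection reagent was added for 30–60 min at room temperature, and luminescence was read.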
Glioma ERSR ind – induces the endoplasmic reticulum stress response in human glioma cells; U87-MG GRP78 promoter luciferase reporter, 16 h; AID 602332; Potency, µM, usual class: activators; 0.02% of 420,000 active; also: series mostly up to about 76 µM; nearly all actives have a fitted effect of over 35% in size
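ERSR induction read as luciferase luminescence (Bright-Glo, 10 min at room temperature) in stably transfected human U87-MG glioma cells exposed to compounds for 16 h, using GRP78 as sensor.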
D3 antag – D3 dopamine receptor (human) antagonism; P35462; D3R cells, DiscoveRx beta-arrestin luminescence, antagonist mode; stronger effect = lower value; max response, negative = inhibition, %; 2.5% of 360,000 active; AID 652054; in the data active = max response below about -50%
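Cells expressing the human receptor were seeded at 1500 cells/well, incubated overnight at 37 degrees C in 5% CO2, then exposed to library compounds with dopamine controls for 90 minutes at 37 degrees C before luminescent detection.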
Nrf2 activator – activators of Nrf2 (ARE) signaling. Potency, µM (doses to about 46.1 µM), most hits filed as activators. 0.31% of 410,000 active. AREc32 ARE-luciferase reporter (MCF7-derived line), luminescence, 24 h; also: nearly all actives have a fitted effect of over 65% in size
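Nrf2 activation is followed as ARE-luciferase induction in the AREc32 line after one day of compound treatment; luminescence is read with Steady-Glo.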
Numbers stand for hits; . = inactive; ? = inconclusive; / = not tested or not shown; ! = not confirmed by another sample; [ ] = another dose, or the depositor's remark. Unless noted, calls follow the shape of the dose curve; as a rule, active = well fitted curve in the direction sought with a large enough effect; inconclusive = small, poorly fitted or top-dose-only effect, or another doubt; inactive = no such curve, though single readings can be large; an effect the other way counts as inactive or inconclusive.

SMILES	D3 ag	Glioma ERSR ind	D3 antag	Nrf2 activator
COc1ccc(/C=C/C(=O)NC(=S)Nc2ccc(S(=O)(=O)Nc3nccnc3OC)cc2)cc1	.	.	-62.1	.
COc1ccccc1N1CCN(C(=O)c2ccc(CSc3ccccc3)cc2)CC1	.	.	.	.
COC(=O)c1ccccc1-c1cc(C)cc2c1OC(CNC(=O)c1cc(C)on1)C2 (configuration not stated)	/	.	/	/
O=C(O[C@H]1[C@H](Cc2ccccc2)NS(=O)(=O)[C@H]2C[C@@H]3C=C[C@]12O3)c1ccccc1Br	/	.	/	/
CC(NC(=O)/C(C#N)=C/c1ccco1)c1ccccc1 (configuration not stated)	.	.	.	.
COc1nn(-c2ccccc2)c(=O)c(Cl)c1Cl	.	.	-63.5	?
COc1ccc(C(=O)OCC(=O)N2CCN(C(=O)c3ccco3)CC2)c(OC)c1OC	.	.	.	.
Fc1ccc(CN2CCSCC2)cc1Br	.	.	-61	.
COc1cccc(C(C(=O)NC2CCCC2)N(C(=O)c2ccco2)c2ccccc2F)c1OC (configuration not stated)	.	.	.	.
CCOc1ccc(S(=O)(=O)N2CCOCC2)cc1NC(=O)c1ccccc1F	79	.	.	.
COc1cc(OC)cc(-c2nc(-c3cccc(C)c3)no2)c1	.	.	/	?
C[C@H](NC(=O)c1[nH]cnc1C(=O)Nc1ccc(CNC(=O)OC(C)(C)C)cc1)C(=O)OCc1ccccc1	80	.	.	.
COc1ccccc1NC(=O)c1nc(S(=O)(=O)Cc2ccccc2)ncc1Cl	.	.	-88.8	?
CCOc1ccccc1CNC(=O)CN(c1ccc(C)cc1)S(=O)(=O)N(C)C	.	.	/	.
CCOc1ccccc1C(=O)NCCCCNC(=O)c1ccccc1OCC	.	.	.	.
Cc1sc2ccccc2c1CNC[C@H]1O[C@@H](n2ccc(N)nc2=O)[C@H](O)[C@@H]1O	.	.	.	.
COc1ccccc1CN1CCN(C(=O)c2ccco2)CC1	32.1	.	.	.
C=CCn1c(SCC(=O)NC2CCCCC2)nnc1-c1sc(N)nc1C	.	.	-51	.
CC(C)(C)OC(=O)C[C@@H]1C/C=C\C[C@H](CC(=O)N(CCO)Cc2ccccc2)C(=O)NC[C@@H](c2ccccc2)OC1=O	.	.	-95.5	.
Brc1cccc[n+]1CCCC[n+]1ccccc1Br	/	.	/	/
CC(C)(C)OC(=O)N1CCC(c2c(C(=O)NCc3ccco3)cnn2-c2ccccc2)CC1	.	.	/	.
CCOC(=O)C1CCN(Cc2nc3ccc(Cl)cc3n2CCO)CC1	.	.	-66	.
CC(=O)Nc1ccc(/C=N/NC(=O)CCN2CCN(c3ccccc3)CC2)cc1	.	.	-84	.
CCC(CO)Oc1cc(NC(=O)c2ccc([N+](=O)[O-])cc2)c2ncn(C(C)C)c2c1 (configuration not stated)	.	.	-61	.
C(=C\c1ccccc1)/CN1CCN(C(c2cc3ccccc3o2)c2nnnn2-c2ccc3c(c2)OCCO3)CC1 (configuration not stated)	.	.	-89	.
SMILES	D3 ag	Glioma ERSR ind	D3 antag	Nrf2 activator
Cc1nc(C(=O)N(Cc2cc3ccc(F)cc3nc2N2CCC(O)CC2)CC2CCCO2)cs1 (configuration not stated)	/	.	/	/
CCC1CN(Cc2cn[nH]c2-c2ccccc2)Cc2cc(OC)ccc2O1 (configuration not stated)	/	.	/	/
CCCC(=O)n1nc(-c2cccnc2)nc1NCc1ccc(OC)cc1	57.0!	.	.	.
O=[N+]([O-])c1ccc(C2=Nc3cc(Cl)ccc3OC2)cc1	.	.	.	12.6µM
CC1(C)Cc2cccc(OC(=O)NC3CCCCC3)c2O1	.	/	.	.
O=C(Oc1cccc2cccnc12)c1cccc(N2C(=O)C3C4CCC(C4)C3C2=O)c1 (configuration not stated)	.	.	-87.6	.
CCOc1ccc(/C(O)=C/C(=O)C(=O)Nc2ccc(S(=O)(=O)NC(C)=O)cc2)cc1	.	.	-60	.[9.22 µM]
COc1cc2c(cc1O)CCN[C@@]21CS[C@H]2c3c(OC(C)=O)c(C)c4c(c3C(COC1=O)N1C2C2c3c(cc(C)c(OC)c3O)CC([C@@H]1O)N2C)OCO4 (some centres not stated)	/	.	/	/
COc1ccc(C(=O)N(Cc2ccco2)Cc2cccs2)c(OC)c1	/	.	/	/
CCOc1cccc(/C=C2\NC(=S)N(c3ccccc3)C2=O)c1O	.	.	.	11µM
Cc1ccc(C(C(=O)NC(C)(C)C)N(CC2CCCO2)C(=O)CCC(=O)Nc2ccccn2)cc1 (configuration not stated)	48.0	.	.	.
O=C(Nc1cc2c(oc1=O)CCCC2=O)c1cccc(Cl)c1	.	.	.	11µM
COc1cccc(CN2C(=O)NC(C)(C3CCN(Cc4cnn(C)c4C)CC3)C2=O)c1OC (configuration not stated)	/	.	/	/
NS(=O)(=O)c1ccc(CCNCC#Cc2ccccc2)cc1	.	.	.	.
O=C(c1ccc(CN2CCc3ccccc3C2)cc1)N1CCN(c2ccc(F)cc2)CC1	.	.	-65	.
CC(CCc1ccccc1)NCC#N (configuration not stated)	32.3	.	.	.
O=c1c(Br)ccc(Br)cc1Br	.	.	-114.3	.
CC(C)c1ccc(Cn2cnc3c(cnn3C(C)(C)C)c2=O)cc1	/	.	/	/
CCS(=O)(=O)NCc1c(C)ncc2c1CCN(C(=O)c1csc(-c3cccs3)n1)C2	/	.	/	/
Cc1cccc(NC(=O)CSc2nnc3[nH]c(=O)cc(-c4ccccc4)n23)c1C	.	.	/	.
CCOc1ccccc1NC(=O)c1nc(S(=O)(=O)Cc2ccccc2)ncc1Cl	.	.	-106.6	?
O=C(Cn1ncc2c([nH]c3ccccc32)c1=O)NCCCN1CCN(c2ccc(F)cc2)CC1	.	.	/	.
Cc1ccccc1-n1cc(CNC(=O)CN2Cc3ccccc3OC(C)C2)cn1 (configuration not stated)	/	.	/	/
CCC(CO)Oc1cc(NCc2ccc(F)cc2)c2ncn(C(C)C)c2c1 (configuration not stated)	.	.	.	.
Cc1sc2ccccc2c1CNC[C@H]1O[C@@H](n2cnc(C(N)=O)n2)[C@H](O)[C@@H]1O	47.9	.	.	.
SMILES	D3 ag	Glioma ERSR ind	D3 antag	Nrf2 activator
CC[n+]1cccc(Br)c1	/	.	/	/
CN(C)[C@@H]1C(=O)C(C(=O)NCN2CCCC2)=C(O)[C@@]2(O)C(=O)C3=C(O)c4c(O)cccc4[C@@](C)(O)C3C[C@@H]12 (some centres not stated)	.	/	/	/
CCS(=O)(=O)c1ncc(Cl)c(C(=O)Nc2ccccc2)n1	.	.	/	?
COc1ccc(O)c(C2Nc3ccccc3-n3c(-c4ccccc4)c4c(=O)n(C)c(=O)n(C)c4c32)c1 (configuration not stated)	44.8	.	/	.
Cn1c(=O)c2c(nc(CN3CCc4ccccc4C3)n2Cc2cccc(Cl)c2)n(C)c1=O	.	.	.	.
O=C([C@@H]1C[C@@H](Sc2nc3ccccc3[nH]2)CN1Cc1ccc(C(F)(F)F)cc1)N1CCN(c2ccccc2F)CC1	/	.	/	/
O=C(NCCO)c1cn(C2CCN(Cc3c(F)cccc3Cl)CC2)nn1	/	.	/	/
Cc1c(Cl)cccc1Nc1nc(NCCO)c2ccccc2n1	.	31.6µM	.	.
CCc1cccc(OCCOCCN2CCCC2)c1	.	.	-71	.
CCCCCCNCc1ccc(Br)cc1	.	.	-66.1	.
O=C(Nc1cc(C(F)(F)F)cc(C(F)(F)F)c1)c1cc(Cl)ccc1O	/	.	/	/
O=C(O)CN(CC(=O)O)CC(=O)O	.	.	-73.0	.

Screening data (PubChem BioAssay)
